A short description of experiment [1]: qHTS assay to identify small molecule antagonists of the estrogen related receptor signaling pathway with the pleiotropic PPARgamma coactivator (PGC) from Tox21 10K library - cell viability counter screen (AID 1224840; active = well fitted cell-killing curve with a large enough effect in the repeat runs, not every such curve was filed as active; also: nearly all actives have a fitted effect of over 40% in size). In a few lines:
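Cell viability is measured by CellTiter-Fluor fluorescence in PGC/ERR cells that receive compounds after a 6-hour attachment period and are then incubated 17.5 hours at 37 C.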

In experiment [2] the target is Thyrotropin receptor (Homo sapiens) (UniProt P16473). Briefly: qHTS assay to identify small molecule agonists of the thyroid stimulating hormone receptor (TSHR) signaling pathway (AID 1224843; calls by dose curve; also: nearly all actives have a fitted effect of over 45% in size). In outline: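 Compounds are titrated over 15 concentrations, in triplicate, onto TSHR-HEK293 cells seeded at 800/well. Plates sit 30 min at room temperature before cAMP-d2 and anti-cAMP cryptate are added; signal is read after a further hour.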
For orientation: In qHTS, concentration-response curves come from the screen itself.

Experiment [3] is described as follows: qHTS assay to identify small molecule agonists of the hypoxia (HIF-1) signaling pathway - cell viability counter screen (AID 1224844; calls by dose curve; also: nearly all actives have a fitted effect of over 50% in size). In outline:
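Viability counter screen: HRE-bla ME-180 cells plated 5 hrs before compound addition, treated 17 hrs at 37C and 5% CO2, then CellTiter-Glo added after the FRET reporter read; luminescence after 30 min.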

A short description of experiment [4]: qHTS assay to identify small molecule agonists of H2AX (AID 1224845; active = well fitted activation curve with a large enough effect in the signal ratio in the repeat runs, not every such curve was filed as active; the % refers to the signal ratio). In a few lines: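 Wild-type CHO-K1 cells plated overnight, then exposed 3 hr at 37C to compounds at 15 concentrations (0.76% DMSO). Lysed, then HTRF anti-pH2AX(S139)-cryptate/anti-H2AX-d2 detection after 24 hr at room temperature; emissions 665 and 620 nm.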
A short description of experiment [5]: qHTS assay to identify small molecule agonists of the hypoxia (HIF-1) signaling pathway (AID 1224846; active = well fitted activation curve with a large enough effect in the signal ratio in the repeat runs, not every such curve was filed as active; the % refers to the signal ratio). In a few lines: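 Agonist mode reporter screen. ME-180 cells stably expressing bla under HRE control received test compounds in DMSO for 17 hrs (37C, 5% CO2), and beta-lactamase activity was then detected with the CCF4-AM FRET substrate.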
A short description of experiment [6]: qHTS assay to identify small molecule agonists of H2AX - cell viability counter screen (AID 1224847; calls by dose curve; also: top concentration of the series differs between compounds; nearly all actives have a fitted effect of over 30% in size). In a few lines:
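Counter-screen for viability: CellTiter-Glo ATP luminescence read after 3 h compound treatment (15-point titration, 0.76% DMSO final) of CHO-K1 cells at 37C, with 30 min room-temperature reagent incubation.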

Experiment [7] is described as follows: qHTS RealTime-Glo MT Cell Viability Assay in HepG2 cells - 24 hour (AID 1224867). Also: nearly all actives have a fitted effect of over 50% in size. In a few lines: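 HepG2 cells were seeded at 600 cells/well together with NanoLuc luciferase and a cell-permeant prosubstrate, preincubated 5 h at 37 C/5% CO2, then pin-dosed with compounds in DMSO. Nonlytic luminescence from viable cells was read at each time point.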
The nature of experiment [8]: qHTS RealTime-Glo MT Cell Viability Assay in HEK293 cells - 32 hour (AID 1224868). Also: nearly all actives have a fitted effect of over 50% in size. Also: potency is read from the fitted curve at half-maximal effect. In a few lines:
(§1)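 HEK293 cells were seeded at 600 cells/well together with NanoLuc luciferase and cell-permeant prosubstrate, preincubated 5 h at 37 C/5% CO2, then given compound in DMSO by pintool. Luminescence from viable-cell prosubstrate reduction was read repeatedly over 40 h.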

A short description of experiment [9]: A CellTox Green Cytotoxicity Assay to monitor cytotoxicity in HEK293 cells - 0 hour (AID 1224869). Also: nearly all actives have a fitted effect of over 50% in size. In a few lines:
(§2)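 Dead-cell fluorescence measured kinetically: asymmetric cyanine dye, HEK293, 600 cells/well, 5 h settle, 23 nL cpd/DMSO, 37 C, reads 0–40 h every 8 h.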

Experiment [10] is described as follows: qHTS RealTime-Glo MT Cell Viability Assay in HepG2 cells - 40 hour (AID 1224870). Also: nearly all actives have a fitted effect of over 50% in size. In outline:
(§3)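 HepG2 cells mixed with RealTime-Glo MT reagents (NanoLuc plus cell-permeant prosubstrate) were seeded at 600 cells/well, incubated 5 h at 37 C/5% CO2, then pinned with compounds in DMSO; nonlytic luminescence tracked viability during 40 h treatment.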

Experiment [11] can be described thus: A CellTox Green Cytotoxicity Assay to monitor cytotoxicity in HEK293 cells - 40 hour (AID 1224871). Also: nearly all actives have a fitted effect of over 45% in size. In a few lines:
as §2

Experiment [12] in a line: qHTS RealTime-Glo MT Cell Viability Assay in HEK293 cells - 16 hour (AID 1224872). Also: nearly all actives have a fitted effect of over 50% in size. Also: potency is read from the fitted curve at half-maximal effect. In a few lines: as §1
Experiment [13] in a line: qHTS RealTime-Glo MT Cell Viability Assay in HepG2 cells - 8 hour (AID 1224873). Also: nearly all actives have a fitted effect of over 55% in size. In outline: as §3
Experiment [14] is described as follows: qHTS RealTime-Glo MT Cell Viability Assay in HEK293 cells - 40 hour (AID 1224874). Also: nearly all actives have a fitted effect of over 50% in size. Also: potency is read from the fitted curve at half-maximal effect. As to conditions: RealTime-Glo luminescence; max response: active compounds read low. In outline:
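600 HEK293 cells per well, dispensed already mixed with RealTime-Glo MT reagents. Compound dosing came 5 h later. The same wells were read for luminescence at 0, 8, 16, 24, 32 and 40 h of exposure at 37 C.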

Experiment [15] is described as follows: A CellTox Green Cytotoxicity Assay to monitor cytotoxicity in HEK293 cells - 24 hour (AID 1224875). Also: series mostly up to about 77 µM; nearly all actives have a fitted effect of over 45% in size. In a few lines:
as §2

Experiment [16] can be described thus: qHTS assay to identify small molecule agonists of the estrogen related receptor signaling pathway with the pleiotropic PPARgamma coactivator (PGC) from Tox21 10K library (AID 1224842). Also: nearly all actives have a fitted effect of over 15% in size. In outline: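 PGC/ERR reporter cells (NTP line) were seeded 2,000 per well, rested 6 h at 37 C/5% CO2, then pin-dosed with compounds in DMSO for 18 h at 37 C; luciferase read by One-Glo luminescence after 30 min at room temperature.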

A short description of experiment [17]: qHTS assay to identify small molecule antagonists of the estrogen related receptor (ERR) signaling pathway from Tox21 library (AID 1224848). Also: nearly all actives have a fitted effect of over 50% in size. Also: potency is read from the fitted curve at half-maximal effect. In outline:
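First, 2,000 ERR cells per well were plated and held 6 h at 37 C/5% CO2. Next, compounds in DMSO were pinned in and left 18 h at 37 C. Finally, ONE-Glo was added and luminescence read after 30 min at room temperature.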

The nature of experiment [18]: qHTS assay to identify small molecule agonists of the estrogen related receptor (ERR) signaling pathway from Tox21 library (AID 1224849; calls by dose curve; also: nearly all actives have a fitted effect of over 15% in size). In a few lines:
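Quantitative HTS in agonist format: NTP ERR cell line, compounds transferred in DMSO after 6 h plating, 18 h incubation at 37 C, ONE-Glo luminescence endpoint.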

A short description of experiment [19]: qHTS assay to identify small molecule antagonists of the estrogen related receptor signaling pathway with the pleiotropic PPARgamma coactivator (PGC) from Tox21 10K library (AID 1224841; call rule not given here). In outline: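 Cells stably carrying the PGC/ERR reporter, seeded at 2,000 per well, received pin-transferred compounds 6 h post-plating. Exposure lasted 18 h at 37 C. Signal: One-Glo luminescence.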

This passage reports outcome, Potency and max response results from PubChem BioAssay (Tox21).

A number with no mark means an inactive call. Inconclusive results are not listed. Calls of active or inactive are those of the source. Unless noted, calls follow the shape of the dose curve; as a rule, active = well fitted curve in the direction sought with a large enough effect in the repeat runs; inconclusive = weak or mixed curves; inactive = no such curve, though single readings can be large; an effect the other way counts as inactive or inconclusive.
% is scaled to controls: 0 for no effect and ±100 for the full control effect.

Thyrotropin receptor (Homo sapiens), sequence (P16473 whole entry, looked up): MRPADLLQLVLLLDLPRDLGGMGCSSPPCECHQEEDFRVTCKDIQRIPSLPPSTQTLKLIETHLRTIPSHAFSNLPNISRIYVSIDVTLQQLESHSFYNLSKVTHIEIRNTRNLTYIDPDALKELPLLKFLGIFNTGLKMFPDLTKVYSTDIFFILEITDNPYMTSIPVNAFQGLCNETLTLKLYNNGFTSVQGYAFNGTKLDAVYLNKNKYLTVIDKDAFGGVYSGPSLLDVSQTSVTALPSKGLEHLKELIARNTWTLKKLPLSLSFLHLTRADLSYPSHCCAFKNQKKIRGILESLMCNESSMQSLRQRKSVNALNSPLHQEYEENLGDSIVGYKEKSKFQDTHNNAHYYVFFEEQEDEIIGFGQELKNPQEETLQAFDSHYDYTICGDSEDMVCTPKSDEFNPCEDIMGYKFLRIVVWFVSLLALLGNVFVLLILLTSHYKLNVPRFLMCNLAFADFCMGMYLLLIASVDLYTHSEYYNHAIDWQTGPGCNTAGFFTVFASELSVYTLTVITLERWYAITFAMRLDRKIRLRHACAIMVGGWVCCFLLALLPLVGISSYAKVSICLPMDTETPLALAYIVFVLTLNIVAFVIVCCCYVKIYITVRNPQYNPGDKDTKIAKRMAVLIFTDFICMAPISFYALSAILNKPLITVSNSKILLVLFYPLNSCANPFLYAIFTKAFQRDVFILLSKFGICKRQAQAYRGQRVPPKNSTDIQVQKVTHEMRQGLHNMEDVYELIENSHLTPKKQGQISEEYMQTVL

Regarding `CNC(=O)NC`, the compound was classed as inactive in experiment [1], in experiment [2], in experiment [3], in [4], in experiment [5] and in experiment [7]. In addition, the call in experiment [10] and in experiment [13] was inactive. In addition, the Potency entry in experiment [6], in experiment [8], in experiment [9], in experiment [11], in [12] and in [15] was “inactive” in each case. Moreover, the max response in [14] was 1.12%.

As to `CNC(=O)C(c1ccccc1)c1ccccc1`, the result in experiment [1], in [2], in experiment [3], in [4], in experiment [5] and in experiment [7] was inactive. In [10], the compound was classed as inactive. The Potency result in experiment [6], in experiment [8], in experiment [9], in experiment [11], in experiment [12] and in experiment [15] was “inactive” throughout. For the same compound, in experiment [14], the max response was 0.511%.

Consider `C1=CCC(c2ccccc2)CC1` (stereo unspecified), for which the outcome in [1], in experiment [16], in experiment [2], in experiment [4], in experiment [5] and in [18] was inactive. Also, the call in experiment [7], in experiment [10] and in experiment [13] was inactive. In addition, the Potency entry in [6], in experiment [17], in [8], in experiment [9], in [11] and in experiment [12] was “inactive” each time. In experiment [14], the max response is 4.33%.

With `Cc1c(C(C)C)c(=O)n(-c2ccccc2)n1C`, the call in [1], in experiment [16], in experiment [3], in experiment [5], in experiment [18] and in experiment [7] was inactive. Besides, the compound was called inactive in experiment [10] and in experiment [13]. In addition, the Potency result in experiment [6], in experiment [17], in experiment [8], in experiment [9], in [11] and in experiment [12] was “inactive” in each case. The Potency entry in experiment [15] was “inactive”. For the same compound, the max response in experiment [14] is 3.94%.

With `CCC(C)(CCC(C)C)C(=O)[O-].CCC(C)(CCC(C)C)C(=O)[O-].[Zn+2]` (stereo unspecified), the result in [1], in experiment [16], in [3], in experiment [4], in experiment [5] and in experiment [18] was inactive. Besides, the compound was called inactive in experiment [7], in experiment [10] and in experiment [13]. Moreover, the Potency entry in experiment [19], in experiment [6], in experiment [8], in experiment [9], in experiment [11] and in experiment [12] was “inactive” each time. Further, in [15], the Potency result was “inactive”. In [14], the max response was 0.868%.

Consider `CO/N=C(/C(=O)N[C@@H]1C(=O)N2C(C(=O)O)=C(Cn3nnc(C)n3)CS[C@H]12)c1csc(N)n1`, for which the result in experiment [1], in experiment [2], in experiment [3], in experiment [4], in experiment [5] and in [7] was inactive. In addition, the result in experiment [10] and in experiment [13] was inactive. Further, the Potency result in [6], in [8], in [9], in experiment [11], in [12] and in [15] was “inactive” in each case. Moreover, in [14], the max response is 1.17%.

In the case of `CC(C)=CC(C)(C)C`, the compound was classed as inactive in experiment [1], in [2], in experiment [3], in [4], in experiment [5] and in [7]. The compound was called inactive in experiment [10] and in experiment [13]. In addition, the Potency result in [6], in [8], in experiment [9], in experiment [11], in [12] and in experiment [15] was “inactive” throughout. The max response in [14] is 6.16%.

With `C1CCN2C[C@@H]3C[C@@H](CN4CCCC[C@@H]34)[C@H]2C1`, the outcome in [1], in experiment [16], in experiment [3], in experiment [4], in experiment [18] and in experiment [7] was inactive. For the same compound, the compound was called inactive in [13]. Also, the Potency entry in [19], in experiment [6], in experiment [17], in [8], in experiment [9] and in [11] was “inactive” throughout. For the same compound, the Potency result in [12] is “inactive”. Further, in experiment [14], the max response is 1.31%.

`Cc1nc2n(c(=O)c1CCN1CCC(C(=O)c3ccc(F)cc3)CC1)CCS2`: the compound was called inactive in [1], in experiment [16], in [2], in experiment [4], in experiment [5] and in experiment [18]. In addition, the outcome in experiment [7], in [10] and in experiment [13] was inactive. The Potency result in [6], in [9], in experiment [11] and in experiment [15] was “inactive” throughout. For the same compound, the Potency in [17] was 11.9 µM (active); in experiment [8], 5.35 µM (active); in [12] it was 9.52 µM (active); in [14] it was 6.01 µM (active).

With `Cn1c(=O)c2c(ncn2CC2OCCO2)n(C)c1=O`, the compound was called inactive in experiment [1], in experiment [16], in experiment [3], in experiment [4], in [18] and in experiment [7]. Also, the compound was classed as inactive in experiment [10] and in experiment [13]. Also, the Potency entry in experiment [19], in [6], in experiment [17], in experiment [8], in experiment [9] and in experiment [11] was “inactive” in each case. In addition, the Potency entry in experiment [12] and in [15] was “inactive” each time. Also, in [14], the max response is 7.08%.

For the compound `C[C@H](CCC(=O)O)[C@H]1CC[C@H]2[C@@H]3[C@H](O)C[C@@H]4C[C@H](O)CC[C@]4(C)[C@H]3C[C@H](O)[C@]12C`, the compound was classed as inactive in experiment [1], in experiment [2], in [3], in experiment [4], in experiment [5] and in experiment [7]. Besides, the compound was classed as inactive in [10] and in experiment [13]. In addition, the Potency result in experiment [6], in [8], in experiment [9], in experiment [11], in [12] and in [15] was “inactive” in each case. Further, in experiment [14], the max response is -1.02%.

With `CCN(CCC#N)c1ccccc1`, the outcome in [1], in experiment [2], in [3], in experiment [4], in experiment [5] and in [7] was inactive. Further, the outcome in experiment [10] and in experiment [13] was inactive. Further, the Potency result in [6], in [8], in experiment [9], in experiment [11], in experiment [12] and in experiment [15] was “inactive” each time. Further, in experiment [14], the max response was 2.36%.

With `CCOC(=O)CCc1ccccc1`, the compound was called inactive in experiment [1], in experiment [2], in [3], in experiment [4], in experiment [5] and in experiment [7]. The result in experiment [10] and in experiment [13] was inactive. In addition, the Potency result in experiment [6], in experiment [8], in [9], in experiment [11], in [12] and in [15] was “inactive” in each case. Further, in experiment [14], the max response is 3.62%.

Regarding `OCCCCCCCl`, the result in experiment [1], in experiment [2], in [3], in experiment [4], in experiment [5] and in [7] was inactive. In experiment [10], the result was inactive. The Potency result in experiment [6], in experiment [8], in experiment [9], in [11], in experiment [12] and in [15] was “inactive” throughout. Also, the max response in experiment [14] was -5.21%.
